Results taken from PubChem BioAssay (Tox21).
“And” between values parts separate entries of the source, which are not always exact repeats. Identical values can stand only once. Records with an inconclusive call do not appear. A call without a number means that no potency is given here. The source made the active and inactive calls. The call rests on the fitted dose curve; in most records, active means well fitted curve in the direction sought with a large enough effect in the repeat runs; inconclusive means weak or mixed curves; inactive means no such curve, though single readings can be large; an effect the other way counts as inactive or inconclusive.

assay: qHTS assay to identify small molecule agonists of the sonic hedgehog signaling (Shh) pathway - cell viability counter screen (AID 1259366); conditions: NIH/3T3 Gli1-Luc viability, CellTiter-Fluor, 24 h; series mostly up to 92.4 µM; further: nearly all actives have a fitted effect of over 50% in size
Outline: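 Cytotoxicity counter screen: CellTiter-Fluor reagent added after 23 h compound exposure, then 1 h at 37C and fluorescence read. Cells were 3T3 Gli1-Luc, seeded 2,000 per well and dosed 4 h post-plating.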
Potency means the concentration at half of the fitted maximal effect.

Row | SMILES | Potency
1 | O=Cc1ccccc1O | inactive
2 | O=[N+]([O-])c1ccc2c(c1)Cc1ccccc1-2 | inactive
3 | S=C(NC1CCCCC1)NC1CCCCC1 | inactive
4 | c1ccc2sc(SSN3CCOCC3)nc2c1 | 48.5 µM (active)
5 | CN(C)CCN(Cc1cccs1)c1ccccn1 | inactive
6 | OC1CCCCCCCCCCC1 | inactive
7 | COC(=O)CCC(=O)OC | inactive
8 | CCCCC(CC)COCC1CO1 (configuration not stated) | inactive
9 | CCC(C)CO (configuration not stated) | inactive
10 | Nc1ncnc2nc[nH]c12 | inactive
11 | c1cc(N(CC2CO2)CC2CO2)ccc1OCC1CO1 (configuration not stated) | 61.1 µM (active)
12 | Nc1ccc(Nc2ccccc2)cc1 | 61.1 µM (active)
13 | O=C(/C=C/C=C/c1ccc2c(c1)OCO2)N1CCCCC1 | inactive
14 | CCCCOCCOCCO | inactive
15 | c1ccc2c(c1)Oc1ccccc1S2 | inactive
16 | c1ccncc1 | inactive
17 | Nc1ccc(Cl)cc1Cl | inactive
18 | CCCCCCCCCCCO | inactive

Row | SMILES | Potency
19 | CCCCOCCOCCOCCO | inactive
20 | CCC(C)OC(=O)c1ccc(O)cc1 (configuration not stated) | inactive
21 | CCOC(=O)C(C#N)=C(c1ccccc1)c1ccccc1 | inactive
22 | CCC(C)(O)CCCC(C)C (configuration not stated) | inactive
23 | CC(=O)CC/C=C(\C)CCC=C(C)C | inactive
24 | CC1=CC2C3CC(C=C3C)C2C1 (configuration not stated) | inactive
25 | C=CC(C)(CCC=C(C)C)OC(C)=O (configuration not stated) | inactive
26 | CCCCNS(=O)(=O)c1ccccc1 | inactive
27 | OC(CCl)CCl | inactive
28 | COc1ccccc1/C=C/C=O | inactive
29 | O=C(OCc1ccccc1)c1ccccc1O | inactive
30 | c1cc(-c2ccncc2)ccn1 | inactive
31 | CC(C)OB(OC(C)C)OC(C)C | inactive
32 | CC(CCC(=O)O)(c1ccc(O)cc1)c1ccc(O)cc1 | inactive
33 | CC(C)OC=O | inactive
34 | COC(=O)C1=C(C)NC(C)=C(C(=O)OCCN(C)Cc2ccccc2)C1c1cccc([N+](=O)[O-])c1 (configuration not stated) | 30.5 µM (active) and 11.9 µM (active)
35 | CC(C)=CCCC(C)CCO (configuration not stated) | inactive
36 | O=C(c1ccccc1)c1ccc(O)cc1O | inactive

assay: qHTS assay to identify small molecule antagonists of the sonic hedgehog signaling (Shh) pathway - cell viability counter screen (AID 1259367); conditions: NIH/3T3 Gli1-Luc viability, CellTiter-Fluor, 24 h; series mostly up to 92.4 µM; further: nearly all actives have a fitted effect of over 55% in size
Outline: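 Using CellTiter-Fluor, viability of Gli1-Luc reporter 3T3 cells is read by fluorescence in the wells used for the Shh luciferase assay. Treatment lasts 23 hr with conditioned medium, then reagent 1 hr at 37C.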

Row | SMILES | Potency
37 | O=Cc1ccccc1O | inactive
38 | C[C@]12CCC(=O)C=C1CC[C@@H]1[C@@H]2C(=O)C[C@@]2(C)[C@H]1CC[C@]2(O)C(=O)CO | inactive
39 | c1ccc2sc(SSN3CCOCC3)nc2c1 | 54.4 µM (active)
40 | OC1CCCCCCCCCCC1 | inactive
41 | CCCCC(CC)COCC1CO1 (configuration not stated) | inactive
42 | Nc1ccccc1N | inactive
43 | Nc1ncnc2nc[nH]c12 | inactive
44 | c1cc(N(CC2CO2)CC2CO2)ccc1OCC1CO1 (configuration not stated) | 27.3 µM (active)
45 | O=C(/C=C/C=C/c1ccc2c(c1)OCO2)N1CCCCC1 | inactive
46 | CCCCOCCOCCO | inactive
47 | c1ccc2c(c1)Oc1ccccc1S2 | inactive
48 | c1ccncc1 | inactive
49 | Nc1ccc(Cl)cc1Cl | inactive
50 | CCCCCCCCCCCO | inactive
51 | CCCCOCCOCCOCCO | inactive
52 | CCOC(=O)C(C#N)=C(c1ccccc1)c1ccccc1 | inactive
53 | CC(=O)CC/C=C(\C)CCC=C(C)C | inactive
54 | CC1=CC2C3CC(C=C3C)C2C1 (configuration not stated) | inactive
55 | OC(CCl)CCl | inactive
56 | COc1ccccc1/C=C/C=O | inactive
57 | O=C(OCc1ccccc1)c1ccccc1O | inactive
58 | CC(C)OB(OC(C)C)OC(C)C | inactive
59 | CC(CCC(=O)O)(c1ccc(O)cc1)c1ccc(O)cc1 | inactive
60 | CC(C)OC=O | inactive
61 | COC(=O)C1=C(C)NC(C)=C(C(=O)OCCN(C)Cc2ccccc2)C1c1cccc([N+](=O)[O-])c1 (configuration not stated) | 48.3 µM (active) and 2.37 µM (active)
62 | CC(C)=CCCC(C)CCO (configuration not stated) | inactive
